The record followed here is PubChem BioAssay (NCI).

“And” between values parts separate entries of the source, which are not always exact repeats. Equal entries are not always repeated. The panel holds about 83,000 compounds, 20% with a hit somewhere; the sample as a whole holds those more often.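 How to read the values: 0–100, growth inhibition (40 = 60% inhibited); 0, no net growth; -100 to 0, cell death (-40 = 40% of starting cells died; -100 = all dead).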 The source made the active and inactive calls. How the source made its calls: active means growth percent below 10; inactive means the rest.

The test system of this assay is MDA-MB-468 breast. Put plainly: NCI-60 one-dose screen, 48 h (100 = growth as untreated, 0 = no growth, -100 = all killed). As to conditions: 10 µM unless noted.
Consider `CN1CCN(Cc2ccc(NC(=O)c3cncc(C#Cc4cnc(N)c5ccccc45)c3)cc2C(F)(F)F)CC1`, for which the growth was -80.8% (active).

For `O=C1N/C(=N/N=C(c2ccccc2)c2ccccc2)S/C1=C\c1ccc(Br)cc1`, the growth was 103% (inactive).

For `CCSC(SCC)c1ccc(Cl)cc1`, the growth is 118% (inactive).

Consider `CCCCCCNC(=O)Nc1ncnc2c1ncn2-c1ccccc1`, for which the growth is 105% (inactive).

For `Cc1ccc(-c2nc([P+](c3ccccc3)(c3ccccc3)c3ccccc3)c(N3C[C@H]4C[C@H](C3)c3cccc(=O)n3C4)o2)cc1`, the growth is -9.01% (active). Under `O=S(=O)(Oc1ccc(-c2cn3ccoc3n2)cc1)c1cccc(C(F)(F)F)c1` stands 86.9% (inactive); under `CC1(C)CC2(C)OC2C2(C1)N=NC(=Nc1ccccc1)O2` (stereo not given), -15.6% (active); under `CNC(=O)c1cc(Oc2ccc3nc(NC(=O)c4ccc(CN5CCN(C)CC5)c(C(F)(F)F)c4)sc3c2)ccn1`, 52.1% (inactive).

Turning to `Nc1nc(SC/C=C/CCl)c2[nH]cnc2n1`, the growth was 103% (inactive) and 127% (inactive). As for `COc1cc2cc(Oc3ccc(NC(=O)Nc4cc(C(F)(F)F)cc(C(F)(F)F)c4)cc3)c(C)nc2cc1OCCN1CCCCC1`, the growth is -78.6% (active).

Take `CCNCCNc1cc(-c2ccc(F)cc2)c(C#N)c2nc3ccccc3n12`: the growth was -8.31% (active). Regarding `COc1ccc2c(c1)c(CC(=O)O)c(C)n2C(=O)c1ccc(Cl)cc1`, the growth was 96.4% (inactive). Under `COc1cccc(-c2nc(-c3ccc(NS(=O)(=O)c4ccccc4)cc3)[nH]c2-c2ccnc(Br)c2)c1` stands 18.3% (inactive); under `CC(=C(c1ccc(OCCCN(C)C)cc1)c1ccc(OCCCN(C)C)cc1)c1ccc(Cl)cc1`, 80% (inactive). Consider `Cc1nn2c(/C=C3/C(=O)Nc4ccc(Cl)cc43)c(-c3ccccc3)nc2s1`, for which the growth is 35.7% (inactive). For the molecule `C[N+]1=C(/C=C/c2ccc(I)cc2)C(C)(C)c2ccccc21`, the growth is 95.3% (inactive). Regarding `O=S1(=O)NCCCN1CCNc1nccc(-c2c(-c3cccc(O)c3)nc3sccn23)n1`, the growth is 78.8% (inactive). With `CCc1ccc(Cc2cnc(NC(=O)c3cc(C)oc3C)s2)cc1`, the growth was 9.5% (active). Under `CCCC[n+]1c(/C=C\c2c(OC)cc(OC)cc2OC)ccc2ccccc21` stands -31% (active); under `N#Cc1nn(-c2cc(=O)[nH]c3ccc(Br)cc23)c(N)c1C#N`, 106% (inactive). Under `O=C(Nc1ccc(-n2ccc3c(NC(=O)c4ccccc4)ncnc32)cc1)Nc1cccc(Cl)c1Cl` stands -35.7% (active); under `CCN(CC)CCN1CNC(=S)NC1`, 99.7% (inactive). In the case of `COc1ccc(C(=O)/C=C/c2ccccc2)cc1S(N)(=O)=O` it was 66.1% (inactive); in that of `N=C(N)c1ccc(-c2ccc(-c3ccccc3)o2)cc1`, -68.6% (active); in that of `O=C1CN2CCC1C/C2=C\c1ccnc2c(Cl)cccc12` (stereo not given), 90.8% (inactive).

With `COc1ccc(C(=O)/C=C/c2c(C(F)(F)F)nc3sccn23)cc1OC`, the growth is -21.1% (active). In the case of `Cc1ccc2c(N/N=C\c3ccco3)cc(C)nc2n1`, the growth is 70.2% (inactive). In the case of `CCCCCCCCCCCCCC[n+]1ccc(C)cc1` it was -29.9% (active); in that of `CC(C)(CC(=O)O)CC(=O)O`, 96.4% (inactive); in that of `COc1ccc2nc3cc(Cl)ccc3c(NCCNCC(C)O)c2c1` (stereo not given), 38.6% (inactive). Regarding `Cc1nc2ccccc2c(/C=C/c2ccccc2)c1C(=O)/C=C/c1ccc(Cl)cc1`, the growth was 19.4% (inactive).

`O=C1/C(=C/c2ccc(Cl)cc2Cl)CN(S(=O)(=O)c2ccccc2)C/C1=C\c1ccc(Cl)cc1Cl`: the growth was -24.5% (active). Regarding `N#Cc1c(N2CCNCC2)nc2sc3cc(Cl)c(Cl)cc3n2c1=N`, the growth is 90.2% (inactive). On to `COc1cc(/C=C/C(=O)N2CCN(C(=O)/C=C/c3ccccc3)CC2)cc(OC)c1OC`, for which the growth is 107% (inactive). `Cn1cnc(-c2cc3nccc(Oc4ccc(NC(=S)NC(=O)Cc5ccccc5)cc4F)c3s2)c1`: the growth was 103% (inactive). In the case of `CC(C)Sc1nc(NNC(N)=S)c(C#N)c(-c2ccc(F)cc2)n1` it was 98.4% (inactive); in that of `COc1cc2cc(Oc3ccc(NC(=O)c4cc(C(F)(F)F)cc(C(F)(F)F)c4)cc3)c(C)nc2cc1OCCN1CCOCC1`, 66.9% (inactive); in that of `Cc1ccc(/C=C/C(=O)Nc2ncc(Cc3ccc(F)cc3)s2)o1`, 34% (inactive). In the case of `CCNC(=O)c1[nH]cc(-c2ccccc2)c1-c1cc(OC)c2c(c1OC)OCO2`, the growth was 104% (inactive).

In the case of `Cc1ccc(N)cc1[N+](=O)[O-]`, the growth was 115% (inactive).
